From the supplement of paper PMC10681739 come the findings set out here.

Experiment [1] addresses T1, ETS1 (UniProt P14921).
T1 sequence: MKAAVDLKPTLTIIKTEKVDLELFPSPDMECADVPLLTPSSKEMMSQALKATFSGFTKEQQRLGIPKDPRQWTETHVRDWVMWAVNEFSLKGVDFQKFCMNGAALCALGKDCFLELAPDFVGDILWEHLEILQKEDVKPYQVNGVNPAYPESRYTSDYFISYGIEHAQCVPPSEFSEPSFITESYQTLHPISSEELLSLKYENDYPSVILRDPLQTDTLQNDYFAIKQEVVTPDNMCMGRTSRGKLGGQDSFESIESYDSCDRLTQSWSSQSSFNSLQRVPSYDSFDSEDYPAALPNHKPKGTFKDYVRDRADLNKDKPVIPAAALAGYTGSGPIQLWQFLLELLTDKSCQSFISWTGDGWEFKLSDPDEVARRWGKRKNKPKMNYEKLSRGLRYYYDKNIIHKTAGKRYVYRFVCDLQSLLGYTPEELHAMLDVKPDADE
In words: ETS1 binding intensity (PBM fluorescence), ETS1 alone (arbitrary fluorescence units); higher = stronger binding. The conditions noted are these: ETS1 concentration 1 nM; RUNX1 concentration 0 nM.

The target of experiment [2] is RUNX1 (UniProt Q01196). Kind of experiment: RUNX1 binding intensity (PBM fluorescence), RUNX1 alone (arbitrary fluorescence units); higher = stronger binding. The conditions noted are these: RUNX1 concentration 2 nM; ETS1 concentration 0 nM. The procedure: (§1)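 Cooperative gcPBM on 36-bp genomic probes with neighbouring ETS1 and RUNX1 sites. Recombinant human RUNX1 (2 nM) was incubated alone or with ETS1 (25 nM) and detected with anti-RUNX1 antibody plus Alexa488 secondary. Values are medians over 4 replicate spots; the RUNX1+ETS1 data were normalised to the RUNX1-only data. The probes sit in constant array flanks that are not printed.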
Sequence of RUNX1 (Q01196 whole entry): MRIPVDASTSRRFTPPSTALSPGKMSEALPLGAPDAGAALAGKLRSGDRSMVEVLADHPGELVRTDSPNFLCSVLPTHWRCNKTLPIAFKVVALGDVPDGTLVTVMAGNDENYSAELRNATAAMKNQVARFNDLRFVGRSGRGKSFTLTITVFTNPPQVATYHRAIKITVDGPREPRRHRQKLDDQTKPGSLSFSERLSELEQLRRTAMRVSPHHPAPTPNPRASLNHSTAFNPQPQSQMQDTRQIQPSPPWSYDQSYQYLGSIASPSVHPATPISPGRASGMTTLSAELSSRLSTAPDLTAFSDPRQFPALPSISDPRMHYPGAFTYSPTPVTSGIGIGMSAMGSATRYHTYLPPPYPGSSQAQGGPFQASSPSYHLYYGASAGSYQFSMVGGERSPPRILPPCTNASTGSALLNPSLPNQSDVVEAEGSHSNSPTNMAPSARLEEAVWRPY

The target in experiment [3] is T1, ETS1. In words: ETS1 binding intensity (PBM fluorescence) in presence of RUNX1, normalised to ETS1-only experiment (arbitrary fluorescence units); higher = stronger binding. The conditions noted are these: ETS1 concentration 1 nM; RUNX1 concentration 25 nM.
The target of experiment [4] is RUNX1 (UniProt Q01196). In words: RUNX1 binding intensity (PBM fluorescence) in presence of ETS1, normalised to RUNX1-only experiment (arbitrary fluorescence units); higher = stronger binding. The conditions noted are these: RUNX1 concentration 2 nM; ETS1 concentration 25 nM. The procedure: as §1
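For RUNX1 binding intensity (PBM fluorescence) in presence of ETS1, normalised to RUNX1-only experiment in this document: Full-length recombinant human ETS1 or RUNX1 bound to double-stranded 36-bp genomic probes on microarrays, detected by protein-specific primary antibody and Alexa488 secondary, spot fluorescence as median of four replicate spots.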
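For RUNX1 binding intensity (PBM fluorescence), RUNX1 alone in this document: Full-length recombinant human RUNX1 bound to double-stranded 36-bp genomic probes on a high-density microarray, scored as Alexa488 fluorescence per spot via anti-RUNX1 antibody, median of four replicate spots.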

In the case of CGGGGATGGGATTTCCGGTGGTTTTTCTTCACTTTC, the ETS1 binding intensity was found to be 4490 in experiment [1] and 4760 in experiment [3]. The RUNX1 binding intensity came to 851 in experiment [2] and 3240 in experiment [4].
Taken in the same sequence, the figures for CCCTGGACGGGAAGCGGCGGCCAGATCCGCAAGCCC were 584, 747, 808 and 940.
Turning to TTTGCTGCAGAAGGATGTGGTTTATTCAGGTTTGAC, the ETS1 binding intensity in experiment [1] came out at 676; in experiment [3] it was 3620. Moreover, the results for the RUNX1 binding intensity in experiment [2] and in experiment [4] were 932 and 1270, respectively.
Turning to GCCGTAGCGGAAGAGTGTTCGTGGTCATGTGACGCC, the ETS1 binding intensity worked out at 671 in experiment [1] and 814 in experiment [3]. In addition, the RUNX1 binding intensity in experiment [2] stood at 718; in experiment [4], 1160.
For TTGGAGGCGGAAACAGGCACCGAAAGCGGTGGAAGT, the ETS1 binding intensity is 2150 in experiment [1] and 2120 in experiment [3]. The RUNX1 binding intensity is 717 in experiment [2] and 854 in experiment [4].
For the sequence GAGGGGAGGATGTCTGAGCTTTTAATTGTGGTTTCA, the ETS1 binding intensity was 370 in experiment [1] and 1050 in experiment [3]. The RUNX1 binding intensity in experiment [2] is 870; in experiment [4], 943.
Take GGGGCTGGGAAAGGATGTGGTAAGGGCCAGTCAGTC: the ETS1 binding intensity was determined as 884 in experiment [1] and 3240 in experiment [3]. Besides, the values for the RUNX1 binding intensity in experiment [2] and in experiment [4] were 749 and 1920, respectively.
As for CGGGACACAGGAAGCCGTTGTGGGGCCCCGGGGCCA, the ETS1 binding intensity in experiment [1] was 1960; in experiment [3] it was 1970. Besides, the RUNX1 binding intensity in experiment [2] was 711; in experiment [4] it was 982.
Take GCATCATCACTTCCTGTTGTGGGCAGTCGTTGCCTG: the ETS1 binding intensity was found to be 3300 in experiment [1] and 5100 in experiment [3]. For the same sequence, the values for the RUNX1 binding intensity in experiment [2] and in experiment [4] were 843 and 2360, respectively.
For CTGGGCTCGCCAGGCGGAAGTGGTTGGAGACTGCGT, in that order: 6330, 9090, 668 and 1510.
Taken in the same sequence, the figures for AGGCGCCGGAAAAACTACATCTCCCACAATCCTCGG were 484, 396, 965 and 913.
Taken in the same sequence, the figures for CCCCTCCCTGCTTCCTGTGTGGTGAGGGGTGATCAG were 2040, 2040, 782 and 1870.
Take GGTTGTAAGTTCACAGGATGTGGTGTGTCCCTGTGG: the values for the ETS1 binding intensity in experiment [1] and in experiment [3] were 4130 and 6360, respectively. In addition, the RUNX1 binding intensity turned out to be 827 in experiment [2] and 1400 in experiment [4].
Consider CATCCAGGACGGAAACAGCATCCCCACCGCGGGAGC, for which the ETS1 binding intensity in experiment [1] is 775; in experiment [3], 852. The figures for the RUNX1 binding intensity in experiment [2] and in experiment [4] were 855 and 1080, respectively.
Regarding AGTCCTGCCCACTTCCTGCCGCAAGAGAAATCCACT, the ETS1 binding intensity in experiment [1] was found to be 1930; in experiment [3], 3260. The RUNX1 binding intensity was found to be 1250 in experiment [2] and 9180 in experiment [4].
For TTGGAAACAGACAGGAAGCCACAGGCAGTAAACATT, in that order: 3300, 3670, 753 and 978.
In the case of AGCAACAACAAAGGAAGTGGCGGCCGCAGGGGGAGG, the ETS1 binding intensity amounted to 1320 in experiment [1] and 2160 in experiment [3]. The RUNX1 binding intensity turned out to be 795 in experiment [2] and 909 in experiment [4].
Taken in the same sequence, the figures for ACCCTACTTCCGTTGCTGTGTTGCGGAGGTGACCTA were 1210, 1240, 844 and 1700.
Take GGGCGGGTGAGACCAGGATGTGGGTTCCCCCACCTT: the figures for the ETS1 binding intensity in experiment [1] and in experiment [3] were 1880 and 3540, respectively. Moreover, the values for the RUNX1 binding intensity in experiment [2] and in experiment [4] were 775 and 1120, respectively.
As to AAGTTTTGGGTTTTCCGCCCACAGCCGCCGAAAGTG, the ETS1 binding intensity in experiment [1] amounted to 630; in experiment [3], 684. The RUNX1 binding intensity in experiment [2] worked out at 888; in experiment [4] it was 1090.
For TGACTTCCGGTCCGTAGTGGGGCCTGCGGTGGGAGT, in that order: 3690, 10700, 801 and 3180.
For CCCTGGGGCCCCACTTCCTTGCCCACAAGAAAGGAC, the ETS1 binding intensity in experiment [1] amounted to 395; in experiment [3], 446. The RUNX1 binding intensity amounted to 1020 in experiment [2] and 1360 in experiment [4].
On to AAGACAACATCCTGCCGGCACAGCCTGCGGGTTACT, for which the ETS1 binding intensity in experiment [1] amounted to 576; in experiment [3], 1480. The RUNX1 binding intensity in experiment [2] stood at 720; in experiment [4] it was 1420.
Regarding CCCTACTCAGGAGGATGTGGTTGGAGAACCCGCTGA, the ETS1 binding intensity in experiment [1] turned out to be 815; in experiment [3] it was 2260. The RUNX1 binding intensity in experiment [2] came out at 755; in experiment [4], 1300.
As to CCCAGGGCAGGAAGGGCCAAACCGCTACTGCCACTG, the ETS1 binding intensity in experiment [1] was 882; in experiment [3], 2080. Besides, the figures for the RUNX1 binding intensity in experiment [2] and in experiment [4] were 744 and 908, respectively.
For GACTGCACTTCCTCTGCTTCGAGGTCGGTGGTTAGC, in that order: 535, 653, 874 and 1450.
Regarding TCCAGCCCCACCGGAAGTGGATGTGGTTAATCTAGT, the ETS1 binding intensity in experiment [1] was 28800; in experiment [3], 56400. The RUNX1 binding intensity in experiment [2] stood at 955; in experiment [4], 6380.
Taken in the same sequence, the figures for GCAGAAACAGGAAGAGACAGGGCTGACCGCAGCAGG were 1290, 6300, 1230 and 2340.
For TTCATTTCTACCTTCCTGTGGTCTTTTTGCCTCCGA, the figures for the ETS1 binding intensity in experiment [1] and in experiment [3] were 512 and 470, respectively. Besides, the RUNX1 binding intensity was determined as 1860 in experiment [2] and 2320 in experiment [4].
For CCAGGGCCGGAAGTGCTGGTGGTGGTTTCCATCATG, in that order: 8960, 13900, 733 and 1750.
Turning to AAATATAGTGCTAAAGGAAGTGGTTTTCATGCAACT, the ETS1 binding intensity worked out at 2380 in experiment [1] and 4140 in experiment [3]. In addition, the RUNX1 binding intensity in experiment [2] was 670; in experiment [4], 1080.
As for ACTGCTTGATTTTCAGGAAGTGGTAAAGTGGCAGGT, the ETS1 binding intensity in experiment [1] was 3700; in experiment [3], 9050. Besides, the results for the RUNX1 binding intensity in experiment [2] and in experiment [4] were 782 and 957, respectively.
Regarding TGCCACCTGCTTCCTGCCTGTGTAGCCACAAGGGAC, the figures for the ETS1 binding intensity in experiment [1] and in experiment [3] were 783 and 960, respectively. For the same sequence, the RUNX1 binding intensity in experiment [2] turned out to be 910; in experiment [4], 1600.
Taken in the same sequence, the figures for AGATGAGGAAGTTGGGGTTTAGAGTGGTTAAACTGT were 502, 655, 698 and 1020.
In the case of CCCCTCAGCTTCCGGGTGCTGCGGCCGCGGCCGAGA, the ETS1 binding intensity in experiment [1] turned out to be 646; in experiment [3], 999. Besides, the RUNX1 binding intensity in experiment [2] stood at 827; in experiment [4], 1980.
In the case of TGGGGCTAGGCTTCCGGGGCTCTGCGGTCCTCGGCC, the values for the ETS1 binding intensity in experiment [1] and in experiment [3] were 481 and 623, respectively. The RUNX1 binding intensity in experiment [2] stood at 662; in experiment [4] it was 1180.
For the sequence CTGCACTTCCGGTCAGGCGGTCGGGCTGCGGGGCCC, the values for the ETS1 binding intensity in experiment [1] and in experiment [3] were 5690 and 6710, respectively. Besides, the RUNX1 binding intensity in experiment [2] stood at 739; in experiment [4], 2680.
